{"source": "the supplement of paper PMC11624193", "about": "“Coupling cellular drug-target engagement to downstream pharmacology with CeTEAM” (Nature Communications, 2024)", "note": "Values joined by “and” are separate entries in the source; they are usually repeats but may differ in a detail not shown here. Equal entries are not always repeated. A number with no mark means an inactive call.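 How the source made its calls: active = log2 fold change beyond 2 SD from the library mean after excluding viability outliers; inactive = within 2 SD.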"}
{"molecular_target": "PARP1 L713F-nLuc biosensor (HCT116) (UniProt P09874)", "sequence (P09874 whole entry L713F, looked up)": "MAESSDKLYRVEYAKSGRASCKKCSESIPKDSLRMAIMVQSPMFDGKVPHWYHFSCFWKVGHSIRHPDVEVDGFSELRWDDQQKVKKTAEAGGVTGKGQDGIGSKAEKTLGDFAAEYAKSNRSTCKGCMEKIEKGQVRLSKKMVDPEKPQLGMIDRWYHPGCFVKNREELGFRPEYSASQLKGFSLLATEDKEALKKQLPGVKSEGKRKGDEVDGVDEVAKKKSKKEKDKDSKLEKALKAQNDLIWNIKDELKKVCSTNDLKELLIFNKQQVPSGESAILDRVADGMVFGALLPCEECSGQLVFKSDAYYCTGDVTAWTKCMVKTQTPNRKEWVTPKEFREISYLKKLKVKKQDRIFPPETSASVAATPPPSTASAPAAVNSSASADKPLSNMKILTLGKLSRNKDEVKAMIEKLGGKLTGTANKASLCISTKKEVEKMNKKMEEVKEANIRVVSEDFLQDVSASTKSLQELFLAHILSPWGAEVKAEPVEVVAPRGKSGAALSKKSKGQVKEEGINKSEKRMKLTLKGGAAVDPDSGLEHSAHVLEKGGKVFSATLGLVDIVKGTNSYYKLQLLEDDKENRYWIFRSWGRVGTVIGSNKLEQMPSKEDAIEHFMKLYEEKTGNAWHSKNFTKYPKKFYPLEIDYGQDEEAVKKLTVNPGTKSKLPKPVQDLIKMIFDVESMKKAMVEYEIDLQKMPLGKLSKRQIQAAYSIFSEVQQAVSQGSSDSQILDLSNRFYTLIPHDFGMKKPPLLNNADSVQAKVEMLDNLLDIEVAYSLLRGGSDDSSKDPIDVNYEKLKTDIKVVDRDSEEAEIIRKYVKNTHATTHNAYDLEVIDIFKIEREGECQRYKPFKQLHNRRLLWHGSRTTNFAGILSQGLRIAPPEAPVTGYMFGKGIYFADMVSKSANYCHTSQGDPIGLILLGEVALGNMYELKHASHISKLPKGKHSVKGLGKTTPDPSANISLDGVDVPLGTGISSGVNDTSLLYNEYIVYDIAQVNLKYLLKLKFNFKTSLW", "assay": "PARP1 L713F-nLuc/akaLuc ratio relative to DMSO control (biosensor stabilization) (fold change); higher = more PARP1 biosensor stabilization (target engagement / stabilizer), active = hit call of the paper", "details": "stock concentration (mM; final µM = stock mM x 1): 10; 24 h"}
{"smiles": "Cc1ccc(NC(=O)c2ccc(CN3CC[C@H](N(C)C)C3)c(C(F)(F)F)c2)cc1Nc1nccc(-c2cncnc2)n1", "note": "[Bafetinib (INNO-406)]", "PARP1 L713F-nLuc/akaLuc ratio": 0.726}
{"smiles": "O=C(O)c1cnn(-c2nc3cc(OC(F)(F)F)c(Cl)cc3[nH]2)c1", "PARP1 L713F-nLuc/akaLuc ratio": 0.757}
{"smiles": "Cn1cc(C(=O)Nc2ccc([C@@H]3C[C@H]3NCC3CC3)cc2)cn1", "PARP1 L713F-nLuc/akaLuc ratio": 0.949}
{"smiles": "Nc1[nH]c(=O)nc2c1ncn2[C@@H]1O[C@H](CO)[C@@H](O)[C@H]1O", "note": "[Crotonoside]", "PARP1 L713F-nLuc/akaLuc ratio": 0.835}
{"smiles": "Cc1ccc(-c2cc(C(F)(F)F)nn2-c2ccc(S(N)(=O)=O)cc2)cc1", "note": "[Celecoxib]", "PARP1 L713F-nLuc/akaLuc ratio": 1.02}
{"smiles": "COC(=O)c1ccc(N2CCN(C)CC2)c(NC(=O)c2cccc(OC)c2)c1", "PARP1 L713F-nLuc/akaLuc ratio": 0.856}
{"smiles": "CNC(=O)c1ccc(C)c(-n2c(C)cc(OCc3ccc(F)cc3F)c(Br)c2=O)c1", "PARP1 L713F-nLuc/akaLuc ratio": 0.728}
{"smiles": "Cc1cc(C)nc(SCC(=O)Nc2ncc(Cc3cccc(OCc4cn(Cc5ccccc5)nn4)c3)s2)n1", "PARP1 L713F-nLuc/akaLuc ratio": 0.615}
{"smiles": "CN(C)CCCNC(=O)c1ccc(-c2cc(O)c3ncccc3c2)cc1", "PARP1 L713F-nLuc/akaLuc ratio": 0.5}
{"smiles": "COc1cc2nccc(Oc3ccc(NC(=O)NC4CC4)c(Cl)c3)c2cc1C(N)=O", "note": "[Lenvatinib (E7080)]", "PARP1 L713F-nLuc/akaLuc ratio": 0.673}
{"smiles": "N#CCNC(=O)c1ccc(-c2ccnc(Nc3ccc(N4CCOCC4)cc3)n2)cc1", "note": "[Momelotinib (CYT387)]", "PARP1 L713F-nLuc/akaLuc ratio": 0.585}
{"smiles": "CC(C)c1cccc(=O)c(O)c1", "note": "[Hinokitiol]", "PARP1 L713F-nLuc/akaLuc ratio": 0.993}
{"smiles": "Nc1nc(Cl)nc2c1ncn2[C@@H]1O[C@H](CO)[C@@H](O)[C@@H]1F", "note": "[Clofarabine]", "PARP1 L713F-nLuc/akaLuc ratio": 0.577}
{"smiles": "COc1cc2c(NC3CCN(C(C)C)CC3)nc(N3CCC(F)(F)CC3)nc2cc1OCCCN1CCCC1", "PARP1 L713F-nLuc/akaLuc ratio": 1.03}
{"smiles": "Cc1ccc2[nH]c3c(c2c1)CCCC3C(N)=O", "note": "(centres undefined)", "PARP1 L713F-nLuc/akaLuc ratio": 1.25}
{"smiles": "Cc1cn(-c2cc(NC(=O)c3ccc(C)c(Nc4nccc(-c5cnccn5)n4)c3)cc(C(F)(F)F)c2)cn1", "note": "[Radotinib]", "PARP1 L713F-nLuc/akaLuc ratio": 0.904}
{"smiles": "N#C/C(=C\\c1ccc(O)c(O)c1)C(=O)NCc1ccccc1", "PARP1 L713F-nLuc/akaLuc ratio": "1.13 and 0.936"}
{"smiles": "CCOC(=O)c1ccnc(CNCC(=O)N(CC)CCN(C)C)c1", "PARP1 L713F-nLuc/akaLuc ratio": "2.92 (active)"}
{"smiles": "Cc1cccc(-c2[nH]c(CNc3ccccc3F)nc2-c2ccc3ncnn3c2)n1", "note": "[Vactosertib ?(TEW-7197)]", "PARP1 L713F-nLuc/akaLuc ratio": 1.18}
{"smiles": "O=C(CC[C@H](NC(=O)OCc1ccccc1)C(=O)O)NCCCC[C@H](NC(=O)OCc1ccccc1)C(=O)Nc1ccccc1", "PARP1 L713F-nLuc/akaLuc ratio": 1.06}
{"smiles": "CN(C)CCCn1cc(C2=C(c3c[nH]c4ccccc34)C(=O)NC2=O)c2ccccc21", "note": "[Bisindolylmaleimide I]", "PARP1 L713F-nLuc/akaLuc ratio": "26.8 (active)"}
{"smiles": "CC(C)(O)CC(=O)NCCn1ccc2ncnc(Nc3ccc(Oc4cccc(C(F)(F)F)c4)c(Cl)c3)c21", "PARP1 L713F-nLuc/akaLuc ratio": 0.662}
{"smiles": "Cc1ccc(Oc2nc3cc(-c4ccc(-c5ccccc5)cc4)c(Cl)cc3[nH]2)cc1C(=O)O", "PARP1 L713F-nLuc/akaLuc ratio": 0.635}
{"smiles": "NC(=O)C1CCCc2c1[nH]c1ccc(Cl)cc21", "note": "(centres undefined) [Selisistat]", "PARP1 L713F-nLuc/akaLuc ratio": 0.963}
{"smiles": "COC(=O)c1ccc2c(c1)nc(NC(=O)c1ccccc1)n2CCCc1ccccc1", "PARP1 L713F-nLuc/akaLuc ratio": 0.949}
{"smiles": "CN(c1ccccc1)c1ccc2c(c1)CCC[C@H]2CNc1cnccc1C(=O)O", "PARP1 L713F-nLuc/akaLuc ratio": 0.387}
{"smiles": "O=C(c1cc(Cn2c(=O)[nH]c(=O)c3c(F)cccc32)ccc1F)N1CCN(c2ncccn2)CC1", "note": "[Senaparib]", "PARP1 L713F-nLuc/akaLuc ratio": "3.98 (active)"}
{"smiles": "N#CCNC(=O)c1ccc(-c2ccnc(Nc3ccc(N4CCOCC4)cc3)n2)cc1", "note": "[Momelotinib]", "PARP1 L713F-nLuc/akaLuc ratio": 0.661}
{"smiles": "CS(=O)(=O)CCNCc1ccc(-c2ccc3ncnc(Nc4ccc(OCc5cccc(F)c5)c(Cl)c4)c3c2)o1", "note": "[Lapatinib]", "PARP1 L713F-nLuc/akaLuc ratio": 0.617}
{"smiles": "CNS(=O)(=O)C[C@H]1CC[C@H](N(C)c2[nH]cnc3nccc2-3)CC1", "note": "[Oclacitinib (maleate)]", "PARP1 L713F-nLuc/akaLuc ratio": 0.749}
{"smiles": "Cc1cc(-c2ccccc2)cc(C(=O)NNS(=O)(=O)c2cccc(O)c2)c1F", "PARP1 L713F-nLuc/akaLuc ratio": 1.16}
{"smiles": "C=C1CCC[C@]2(C)C=C3OC(=O)C(C)=C3C[C@@H]12", "note": "[Atractylenolide I]", "PARP1 L713F-nLuc/akaLuc ratio": 0.934}
{"smiles": "CN(C)CCCN(CC[C@H](N)C(=O)O)C[C@H]1O[C@@H](n2cnc3c(N)ncnc32)[C@H](O)[C@@H]1O", "note": "[GSK2807 (Trifluoroacetate)]", "PARP1 L713F-nLuc/akaLuc ratio": 0.926}
{"smiles": "Clc1ccc(C(c2ccccc2Cl)C(Cl)Cl)cc1", "note": "(centres undefined) [Mitotane]", "PARP1 L713F-nLuc/akaLuc ratio": 0.67}
{"smiles": "CCNC(=O)CCC/C=C\\C[C@@H]1[C@@H](/C=C/[C@@H](O)CCc2ccccc2)[C@H](O)C[C@@H]1O", "note": "[Bimatoprost]", "PARP1 L713F-nLuc/akaLuc ratio": 0.942}
{"smiles": "CC[C@H](C)n1cc(C)c2c(C(=O)NCc3c(C)cc(C)[nH]c3=O)cc(-c3ccc(N4CCNCC4)nc3)cc21", "PARP1 L713F-nLuc/akaLuc ratio": 1.03}
{"smiles": "CCN(CC)C(=O)c1ccc(Nc2nc(OCC3CCCCC3)c3[nH]cnc3n2)cc1", "PARP1 L713F-nLuc/akaLuc ratio": 0.71}
{"smiles": "CCNc1nc(Nc2cc(F)c(C(=O)N3CCOCC3)cc2OC)ncc1C(F)(F)F", "PARP1 L713F-nLuc/akaLuc ratio": 0.683}
{"smiles": "NC(=O)c1cnc2[nH]ccc2c1N[C@@H]1[C@@H]2CC3C[C@H]1C[C@@](O)(C3)C2", "note": "[Peficitinib]", "PARP1 L713F-nLuc/akaLuc ratio": 1.02}
